The supplement of paper PMC10849652
Of roughly 7,900 targets only a part is listed; those with a hit were picked by preference. About 0.6% of all pairs of compound and target were hits.

How the values were obtained:
Experiment in all cases: log2 fold change, soluble protein after heating vs DMSO (PISA); higher = thermal stabilisation; K562 cells, 10 uM, 30 min; active = over 0.2 and 3.5 SD of the protein, either way, in both replicates (recomputed)
bafetinib = compound: Cc1ccc(NC(=O)c2ccc(CN3CC[C@H](N(C)C)C3)c(C(F)(F)F)c2)cc1Nc1nccc(-c2cncnc2)n1 [bafetinib]
Outline: (§1)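 Values are thermal stability changes relative to control samples and are taken from duplicates. They are stated as log2 fold changes. Before quantification by TMTpro 16plex LC-MS/MS with equalised channel sums, K562 cells at 2×10^6 cells/mL were treated with 10 μM compound for 30 min, heated in aliquots for 3 min across 48°C-58°C, pooled, extracted in PBS with 0.5% NP-40 at 4°C, and centrifuged at 21,000xg for 90 min to give the soluble supernatant.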

nilotinib = compound: Cc1cn(-c2cc(NC(=O)c3ccc(C)c(Nc4nccc(-c5cccnc5)n4)c3)cc(C(F)(F)F)c2)cn1 [nilotinib]
Outline: as §1

[1] = compound: Cc1nc(Nc2n[nH]c3c2CN(C(=O)N[C@H](CN(C)C)c2ccccc2)C3(C)C)c2sccc2n1
Outline: as §1

[2] = compound: Cc1ncc(-c2ccnc(Nc3ccc(S(C)(=O)=O)cc3)n2)n1C(C)C
Outline: as §1

mubritinib = compound: FC(F)(F)c1ccc(/C=C/c2nc(COc3ccc(CCCCn4ccnn4)cc3)co2)cc1 [mubritinib]
Outline: as §1

[3] = compound: NC1(c2ccc(-c3nc4ccn5c(=O)[nH]nc5c4cc3-c3ccccc3)cc2)CCC1
Outline: as §1

citarinostat = compound: O=C(CCCCCCNC(=O)c1cnc(N(c2ccccc2)c2ccccc2Cl)nc1)NO [citarinostat]
Outline: as §1

silmitasertib = compound: O=C(O)c1ccc2c(c1)nc(Nc1cccc(Cl)c1)c1ccncc12 [silmitasertib]
Outline: as §1

[4] = compound: c1cc(OCCN2CCCCC2)cc(-c2n[nH]c3ccc(-c4nnc[nH]4)cc23)c1
Outline: as §1

dasatinib = compound: Cc1nc(Nc2ncc(C(=O)Nc3c(C)cccc3Cl)s2)cc(N2CCN(CCO)CC2)n1 [dasatinib]
Outline: as §1

[5] = compound: Cn1cc(-c2ccc3c(c2)CCN3C(=O)Cc2cccc(C(F)(F)F)c2)c2c(N)ncnc21
Outline: as §1

[6] = compound: Cn1cc(-c2ccc3nnc(C(F)(F)c4ccc5ncccc5c4)n3n2)cn1
Outline: as §1

[7] = compound: NCC(=O)Nc1ccc(-n2nc(C(F)(F)F)cc2-c2ccc3c(ccc4ccccc43)c2)cc1
Outline: as §1

tipifarnib = compound: Cn1cncc1[C@@](N)(c1ccc(Cl)cc1)c1ccc2c(c1)c(-c1cccc(Cl)c1)cc(=O)n2C [tipifarnib]
Outline: as §1

[8] = compound: NC(=O)Nc1cc(-c2cccc(F)c2)sc1C(=O)N[C@H]1CCCNC1
Outline: as §1

entinostat = compound: Nc1ccccc1NC(=O)c1ccc(CNC(=O)OCc2cccnc2)cc1 [entinostat]
Outline: as §1

[9] = compound: O=C1NC(=O)C(c2cnc3ccccn23)=C1c1cn2c3c(cc(F)cc13)CN(C(=O)N1CCCCC1)CC2
Outline: as §1

[10] = compound: NC(=O)c1cnc(N[C@@H]2CCCC[C@@H]2N)nc1Nc1cccc(-n2nccn2)c1
Outline: as §1

[11] = compound: Cc1cccc(CC(=O)N2CCc3c2ccc(-c2cn(C)c4ncnc(N)c24)c3F)n1
Outline: as §1

vorinostat = compound: O=C(CCCCCCC(=O)Nc1ccccc1)NO [vorinostat]
Outline: as §1

Measured: log2 fold change

HBZ, A0A494C057
inactive: bafetinib -0.015 | nilotinib 0.171 | [1] -0.035 | [2] 0.127 | mubritinib -0.08 | [3] -0.022 | citarinostat -0.197 | silmitasertib 0.005 | [4] 0.876

GSE1 (UniProt Q14687)
Chain of UniProt Q14687 (Q14687 whole entry, looked up): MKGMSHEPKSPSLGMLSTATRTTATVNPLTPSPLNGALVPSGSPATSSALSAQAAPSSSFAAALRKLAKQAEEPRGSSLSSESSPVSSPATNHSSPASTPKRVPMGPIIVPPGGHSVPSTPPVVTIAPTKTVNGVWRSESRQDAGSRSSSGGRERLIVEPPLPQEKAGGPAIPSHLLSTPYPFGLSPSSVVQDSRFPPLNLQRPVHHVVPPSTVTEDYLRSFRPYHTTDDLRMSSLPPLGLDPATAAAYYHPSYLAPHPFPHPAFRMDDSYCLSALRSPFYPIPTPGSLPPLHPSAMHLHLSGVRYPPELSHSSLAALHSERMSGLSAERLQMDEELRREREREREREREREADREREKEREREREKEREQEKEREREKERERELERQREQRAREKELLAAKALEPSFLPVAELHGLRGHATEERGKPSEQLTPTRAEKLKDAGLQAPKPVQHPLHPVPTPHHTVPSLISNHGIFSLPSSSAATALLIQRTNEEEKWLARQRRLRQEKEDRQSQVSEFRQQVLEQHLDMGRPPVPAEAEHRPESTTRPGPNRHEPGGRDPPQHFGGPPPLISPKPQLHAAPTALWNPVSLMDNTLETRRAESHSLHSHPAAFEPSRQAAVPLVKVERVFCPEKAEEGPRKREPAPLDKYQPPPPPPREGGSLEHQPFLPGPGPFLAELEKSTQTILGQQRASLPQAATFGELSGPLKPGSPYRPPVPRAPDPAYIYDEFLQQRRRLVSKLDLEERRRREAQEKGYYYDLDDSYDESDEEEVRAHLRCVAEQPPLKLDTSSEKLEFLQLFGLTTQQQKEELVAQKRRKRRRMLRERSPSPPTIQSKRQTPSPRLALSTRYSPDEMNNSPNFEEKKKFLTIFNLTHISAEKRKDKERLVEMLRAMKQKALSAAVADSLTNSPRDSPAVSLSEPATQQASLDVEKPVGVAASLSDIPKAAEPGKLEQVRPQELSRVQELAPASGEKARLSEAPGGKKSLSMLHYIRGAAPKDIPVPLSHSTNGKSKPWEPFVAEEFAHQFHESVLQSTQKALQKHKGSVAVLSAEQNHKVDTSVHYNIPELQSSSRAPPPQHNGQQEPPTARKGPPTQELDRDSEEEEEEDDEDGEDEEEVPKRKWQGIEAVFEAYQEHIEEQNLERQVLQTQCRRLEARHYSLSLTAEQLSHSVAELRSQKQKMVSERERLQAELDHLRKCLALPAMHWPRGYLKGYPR
inactive: bafetinib 0.305 | nilotinib 0.034 | [1] 0.004 | dasatinib -0.453 | [2] -0.096 | [5] -0.009 | [6] 0.012 | [7] -0.044

GPS2 (UniProt Q13227)
Chain of UniProt Q13227 (Q13227 whole entry, looked up): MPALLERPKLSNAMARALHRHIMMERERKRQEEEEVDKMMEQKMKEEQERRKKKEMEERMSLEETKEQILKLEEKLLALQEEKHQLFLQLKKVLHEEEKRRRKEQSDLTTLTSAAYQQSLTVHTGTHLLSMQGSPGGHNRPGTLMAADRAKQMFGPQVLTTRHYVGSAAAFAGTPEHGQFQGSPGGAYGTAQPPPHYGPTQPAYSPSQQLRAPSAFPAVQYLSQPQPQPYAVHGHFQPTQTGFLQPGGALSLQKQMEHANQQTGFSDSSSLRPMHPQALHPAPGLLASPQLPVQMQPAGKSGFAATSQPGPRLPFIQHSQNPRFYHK
inactive: bafetinib -0.157 | nilotinib 0 | [1] -0.045 | [2] -0.074 | [6] 0.02 | tipifarnib -0.033 | mubritinib -0.059 | [8] 0.041 | [3] 0.079 | [7] -0.106 | entinostat -0.015 | citarinostat -0.023 | silmitasertib 0.031 | [9] -0.005 | [4] -0.092

IFITM3 (UniProt Q01628)
Chain of UniProt Q01628 (Q01628 whole entry, looked up): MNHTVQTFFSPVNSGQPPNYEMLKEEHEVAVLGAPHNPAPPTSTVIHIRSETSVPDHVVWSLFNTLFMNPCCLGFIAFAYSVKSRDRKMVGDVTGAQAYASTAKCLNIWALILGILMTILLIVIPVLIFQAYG
inactive: bafetinib -0.073 | nilotinib 0.07 | [1] -0.2 | dasatinib -0.076 | [2] -0.01 | [5] 0.049 | [6] -0.149 | tipifarnib 0.113 | mubritinib -0.157 | [8] -0.074 | [10] 0.1 | [3] -0.089 | [7] 0.14 | entinostat 0.008 | citarinostat 0.232 | silmitasertib -0.111 | [9] 0.072 | [4] -0.164

GBA2 (UniProt Q9HCG7)
Chain of UniProt Q9HCG7 (Q9HCG7 whole entry, looked up): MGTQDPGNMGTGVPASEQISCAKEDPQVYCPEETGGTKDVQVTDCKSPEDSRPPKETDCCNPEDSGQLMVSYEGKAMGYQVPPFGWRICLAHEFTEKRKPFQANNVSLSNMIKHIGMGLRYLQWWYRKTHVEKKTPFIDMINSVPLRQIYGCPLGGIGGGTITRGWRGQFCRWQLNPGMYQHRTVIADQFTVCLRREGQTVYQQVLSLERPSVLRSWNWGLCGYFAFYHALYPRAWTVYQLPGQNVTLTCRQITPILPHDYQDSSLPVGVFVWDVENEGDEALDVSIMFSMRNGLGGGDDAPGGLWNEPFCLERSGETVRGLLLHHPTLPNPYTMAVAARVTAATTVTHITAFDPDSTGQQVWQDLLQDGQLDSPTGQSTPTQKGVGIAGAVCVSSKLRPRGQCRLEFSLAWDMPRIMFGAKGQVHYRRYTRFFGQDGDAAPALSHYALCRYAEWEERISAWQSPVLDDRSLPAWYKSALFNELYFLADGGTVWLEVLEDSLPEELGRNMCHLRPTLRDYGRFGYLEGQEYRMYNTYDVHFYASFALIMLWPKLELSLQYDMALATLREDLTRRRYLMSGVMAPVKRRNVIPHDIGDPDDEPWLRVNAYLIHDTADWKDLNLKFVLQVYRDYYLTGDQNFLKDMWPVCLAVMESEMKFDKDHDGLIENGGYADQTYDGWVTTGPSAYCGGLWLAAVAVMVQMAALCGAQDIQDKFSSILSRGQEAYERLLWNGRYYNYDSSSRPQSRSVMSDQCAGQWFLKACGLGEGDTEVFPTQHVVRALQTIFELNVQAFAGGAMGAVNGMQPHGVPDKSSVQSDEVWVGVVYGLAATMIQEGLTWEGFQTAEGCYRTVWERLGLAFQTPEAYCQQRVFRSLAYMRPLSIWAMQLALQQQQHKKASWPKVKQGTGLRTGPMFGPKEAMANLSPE
inactive: bafetinib 0.045 | nilotinib -0.057 | [1] -0.061 | dasatinib -0.144 | [2] 0.007 | [5] 0.138 | tipifarnib 0.091 | mubritinib 0.234 | [8] -0.008 | [10] -0.006 | [3] -0.108 | [7] -0.129 | entinostat -0.023 | citarinostat -0.332 | silmitasertib 0.124 | [9] -0.027 | [4] -0.211

GREB1 (UniProt Q4ZG55)
inactive: [5] 0.046 | [8] 0.029 | [10] -0.103 | [7] -0.002 | entinostat 0.012 | [9] 0.036

H3-3A (UniProt P84243)
inactive: bafetinib -0.046 | nilotinib -0.038 | [1] -0.123 | dasatinib -0.133 | [2] -0.067 | [5] 0.08 | tipifarnib -0.261 | mubritinib 0.236 | [8] 0.072 | [3] -0.095 | [7] -0.096 | entinostat 0.104 | citarinostat 0.157 | silmitasertib -0.046 | [4] 0.028

GAB2 (UniProt Q9UQC2)
Chain of UniProt Q9UQC2 (Q9UQC2 whole entry, looked up): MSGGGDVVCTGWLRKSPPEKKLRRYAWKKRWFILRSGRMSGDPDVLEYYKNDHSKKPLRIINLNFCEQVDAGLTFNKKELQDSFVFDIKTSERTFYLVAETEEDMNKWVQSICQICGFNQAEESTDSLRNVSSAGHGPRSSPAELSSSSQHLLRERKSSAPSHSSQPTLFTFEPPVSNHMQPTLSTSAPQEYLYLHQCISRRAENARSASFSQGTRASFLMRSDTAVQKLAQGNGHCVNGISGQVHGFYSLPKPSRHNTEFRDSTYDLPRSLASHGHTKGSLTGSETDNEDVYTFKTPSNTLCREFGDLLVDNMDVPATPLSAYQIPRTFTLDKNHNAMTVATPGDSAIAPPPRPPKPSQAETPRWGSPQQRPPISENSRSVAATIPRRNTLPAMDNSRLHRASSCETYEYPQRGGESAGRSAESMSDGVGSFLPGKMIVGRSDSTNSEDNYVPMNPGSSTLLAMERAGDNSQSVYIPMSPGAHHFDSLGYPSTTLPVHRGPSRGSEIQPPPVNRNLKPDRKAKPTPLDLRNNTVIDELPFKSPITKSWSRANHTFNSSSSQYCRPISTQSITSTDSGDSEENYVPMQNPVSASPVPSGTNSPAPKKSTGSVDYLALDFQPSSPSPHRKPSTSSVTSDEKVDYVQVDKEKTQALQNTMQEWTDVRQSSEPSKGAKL
inactive: [11] 0 | dasatinib -0.599 | [5] 0.002 | [6] 0 | tipifarnib 0.175 | mubritinib 0.075 | [8] -0.087 | [10] -0.268 | [3] -0.081 | [7] 0.018 | entinostat 0.127 | vorinostat 0.151 | citarinostat 0.182 | silmitasertib -0.175 | [9] -0.095 | [4] -0.21

GBE1 (UniProt Q04446)
inactive: bafetinib 0.067 | dasatinib -0.275 | [5] -0.004 | [6] 0.059 | tipifarnib -0.608 | mubritinib 0.181 | [10] -0.11 | [3] -0.214 | [7] -0.07 | citarinostat 0.09 | silmitasertib 0.031 | [9] -0.049 | [4] -0.057

ICMT (UniProt O60725)
Chain of UniProt O60725 (O60725 whole entry, looked up): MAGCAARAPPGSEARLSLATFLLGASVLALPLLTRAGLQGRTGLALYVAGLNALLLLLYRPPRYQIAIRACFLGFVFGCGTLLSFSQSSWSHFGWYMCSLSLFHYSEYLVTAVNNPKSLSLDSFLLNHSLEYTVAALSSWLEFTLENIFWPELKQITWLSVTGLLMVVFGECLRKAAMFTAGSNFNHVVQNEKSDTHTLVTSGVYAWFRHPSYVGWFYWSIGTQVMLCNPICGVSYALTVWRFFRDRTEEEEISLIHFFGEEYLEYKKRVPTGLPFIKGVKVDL
inactive: bafetinib -0.103 | nilotinib 0.049 | [1] 0.17 | dasatinib 0.065 | [2] -0.003 | [6] 0.113 | tipifarnib 0.107 | mubritinib 0.284 | [8] 0.031 | [10] -0.153 | [3] -0.233 | [7] -0.079 | entinostat 0.007 | citarinostat -0.034 | silmitasertib 0.022 | [9] -0.013 | [4] -0.016

FCF1 (UniProt Q9Y324)
Chain of UniProt Q9Y324 (Q9Y324 whole entry, looked up): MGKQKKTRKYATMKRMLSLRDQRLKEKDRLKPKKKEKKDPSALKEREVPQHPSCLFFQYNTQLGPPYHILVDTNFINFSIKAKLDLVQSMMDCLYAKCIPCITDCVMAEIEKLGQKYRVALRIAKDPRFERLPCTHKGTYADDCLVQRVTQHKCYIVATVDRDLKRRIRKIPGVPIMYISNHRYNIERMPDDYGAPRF
inactive: [11] 0.042 | dasatinib 0.139 | [6] -0.119 | tipifarnib 0.242 | mubritinib -0.129 | [8] 0.244 | [3] 0.097 | [7] 0.36 | entinostat 0 | vorinostat -0.045 | citarinostat -0.137 | silmitasertib 0.099 | [9] 0.349 | [4] -0.375

FGG (UniProt P02679)
inactive: [11] 0.165 | [6] -0.018 | tipifarnib 0.127 | vorinostat -0.001

GOLGA6B (UniProt A6NDN3)
inactive: bafetinib -0.087 | [11] -0.042 | nilotinib -0.183 | [1] 0.02 | [2] 0.02 | mubritinib 0.146 | [8] 0.048 | [3] -0.054 | [7] 0.001 | entinostat 0.007 | vorinostat 0.114 | silmitasertib 0.022 | [9] 0.051

GAK (UniProt O14976)
inactive: [11] -0.072 | nilotinib 0.257 | [1] 0.792 | dasatinib 1.31 | [2] 0.232 | [5] -0.07 | [6] -0.031 | tipifarnib -0.238 | mubritinib 0.005 | [8] 1.52 | [10] 0.465 | [3] 0.145 | [7] 1.4 | entinostat -0.072 | vorinostat -0.01 | citarinostat -0.244 | silmitasertib 0.607 | [9] 0.236 | [4] 0.687

GDE1 (UniProt Q9NZC3)
Chain of UniProt Q9NZC3 (Q9NZC3 whole entry, looked up): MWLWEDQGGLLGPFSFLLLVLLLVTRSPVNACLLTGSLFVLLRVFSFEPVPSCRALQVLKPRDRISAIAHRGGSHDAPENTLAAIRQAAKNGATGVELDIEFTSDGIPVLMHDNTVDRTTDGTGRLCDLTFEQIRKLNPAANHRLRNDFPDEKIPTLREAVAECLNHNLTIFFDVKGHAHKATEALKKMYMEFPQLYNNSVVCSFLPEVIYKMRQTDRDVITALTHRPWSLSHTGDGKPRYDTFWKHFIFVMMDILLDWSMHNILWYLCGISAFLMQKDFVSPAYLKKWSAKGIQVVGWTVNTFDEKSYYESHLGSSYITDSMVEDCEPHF
inactive: bafetinib 0.081 | nilotinib 0.03 | [1] 0.054 | dasatinib 0.028 | [2] -0.032 | [5] 0.106 | [6] -0.029 | tipifarnib -0.001 | mubritinib 0.01 | [8] -0.001 | [10] 0.058 | [3] 0.094 | [7] -0.01 | entinostat -0.065 | citarinostat 0.024 | silmitasertib -0.086 | [9] -0.008 | [4] 0.032

HNRNPUL1 (UniProt M0R247)
inactive: nilotinib 0.061 | [1] -0.13 | dasatinib 0.206 | [2] 0.025 | [5] -0.024 | tipifarnib 0.259 | [8] -0.056 | [10] -0.629 | entinostat -0.352 | citarinostat -0.227 | [4] -0.014

GOLGA8R (UniProt I6L899)
Chain of UniProt I6L899 (I6L899 whole entry, looked up): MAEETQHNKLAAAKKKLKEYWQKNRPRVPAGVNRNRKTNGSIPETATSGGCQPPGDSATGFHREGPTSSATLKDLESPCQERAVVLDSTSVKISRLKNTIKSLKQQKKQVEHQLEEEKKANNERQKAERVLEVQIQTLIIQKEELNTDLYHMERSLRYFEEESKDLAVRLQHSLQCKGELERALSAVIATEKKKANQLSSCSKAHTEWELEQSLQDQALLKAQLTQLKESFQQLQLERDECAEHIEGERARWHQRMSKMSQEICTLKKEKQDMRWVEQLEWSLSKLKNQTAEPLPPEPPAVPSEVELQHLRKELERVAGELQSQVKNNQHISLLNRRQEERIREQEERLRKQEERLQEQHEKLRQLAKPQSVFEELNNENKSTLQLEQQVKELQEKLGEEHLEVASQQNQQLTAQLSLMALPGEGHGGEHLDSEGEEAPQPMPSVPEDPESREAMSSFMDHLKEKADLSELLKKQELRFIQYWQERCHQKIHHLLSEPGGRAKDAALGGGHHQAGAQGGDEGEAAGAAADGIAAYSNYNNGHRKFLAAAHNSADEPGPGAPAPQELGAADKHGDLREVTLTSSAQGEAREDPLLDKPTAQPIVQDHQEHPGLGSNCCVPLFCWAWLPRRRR
inactive: bafetinib -0.095 | [11] -0.021 | dasatinib -0.074 | [5] 0.189 | [6] 0.126 | tipifarnib 0.287 | [10] -0.1 | [7] 0.02 | vorinostat 0.073 | citarinostat 0.09 | [4] 0.006
